In PubChem BioAssay (NCATS):
Inconclusive results are not listed. Where a call stands in place of a potency, no number is given. A number with no mark means an inactive call. The source made the active and inactive calls. Calls come from the whole dose curve; as a rule, active = well fitted curve in the direction sought with a large enough effect; inconclusive = small, poorly fitted or top-dose-only effect, or another doubt; inactive = no such curve, though single readings can be large; an effect the other way counts as inactive or inconclusive.

Experiments:
CRL-7250 = normal cell line; assay: Cytotoxic Profiling of Annotated Libraries Using Quantitative High-Throughput Screening (AID 1296008); conditions: Five cell lines viability, CellTiter-Glo ATP luminescence, 48-72 h; max response: active compounds read low; note: nearly all actives have a fitted effect of over 60% in size; note: potency is the fitted concentration of half-maximal effect
Outline: (§1)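 Compounds were pin-transferred onto cells and incubated 48 or 72 hr at 37 degree Celsius, 95% humidity. CellTiter-Glo was added, plates sat 10 min at room temperature, then ATP-coupled luminescence was imaged as the viability read-out.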

HEK293 = assay: as above; conditions: Five cell lines viability, CellTiter-Glo ATP luminescence, 48-72 h; max response: active compounds read low
Outline: as §1

HaCat [1] = assay: as above; conditions: Five cell lines viability, CellTiter-Glo ATP luminescence, 48-72 h; max response: active compounds read low
Outline: as §1

KB-3-1 = assay: as above; conditions: Five cell lines viability, CellTiter-Glo ATP luminescence, 48-72 h; max response: active compounds read low
Outline: as §1

NIH3T3 [2] = assay: as above; conditions: Five cell lines viability, CellTiter-Glo ATP luminescence, 48-72 h; max response: active compounds read low
Outline: as §1

HACAT [3] = assay: qHTS assay to identify novel small-molecules to repurpose for Merkel cell carcinoma treatment (AID 1296009); conditions: MCC and control cell lines, CellTiter-Glo viability, 72 h; at 44.8 µM (top of the series) unless noted; note: nearly all actives have a fitted effect of over 60% in size
Outline: (§2)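 qHTS format: cells treated with library compounds in DMSO across 8 (NPC) or 11 (MIPE) concentrations. Readout after 72 hr at 37 degree celsius was CellTiter-Glo luminescence.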

NIH3T3 [4] = assay: as above; conditions: MCC and control cell lines, CellTiter-Glo viability, 72 h; at 44.8 µM (top of the series) unless noted
Outline: as §2

C33A = assay: Primary qHTS to identify gynecologic anti-cancer compounds using libraries of approved drugs and bioactive compounds (AID 1345084); conditions: Gynecologic cancer cell panel viability, ATPlite luminescence, 48 h; series mostly up to 57.5 µM; note: nearly all actives have a fitted effect of over 55% in size
Outline: (§3)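 48 h compound exposure at 37 C, 5% CO2; five-point qHTS. ATPlite luminescence readout of cell ATP.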

CAOV3 = assay: as above; conditions: Gynecologic cancer cell panel viability, ATPlite luminescence, 48 h; series mostly up to 57.5 µM
Outline: as §3

CASKI = assay: as above; conditions: Gynecologic cancer cell panel viability, ATPlite luminescence, 48 h; series mostly up to 57.5 µM
Outline: as §3

Es-2 = assay: as above; conditions: Gynecologic cancer cell panel viability, ATPlite luminescence, 48 h; series mostly up to 57.5 µM
Outline: as §3

HeLa = assay: as above; conditions: Gynecologic cancer cell panel viability, ATPlite luminescence, 48 h; series mostly up to 57.5 µM
Outline: as §3

Hek293T = assay: as above; conditions: Gynecologic cancer cell panel viability, ATPlite luminescence, 48 h, control line for the selectivity index; series mostly up to 57.5 µM
Outline: as §3

JEG-3 = assay: as above; conditions: Gynecologic cancer cell panel viability, ATPlite luminescence, 48 h; series mostly up to 57.5 µM
Outline: as §3

OV90 = assay: as above; conditions: Gynecologic cancer cell panel viability, ATPlite luminescence, 48 h; series mostly up to 57.5 µM
Outline: as §3

PA-1 = assay: as above; conditions: Gynecologic cancer cell panel viability, ATPlite luminescence, 48 h; series mostly up to 57.5 µM
Outline: as §3

SMILES	outcome (CRL-7250)	max response (HEK293) [%]	outcome (HaCat [1])	outcome (KB-3-1)	outcome (NIH3T3 [2])	outcome (HACAT [3])	outcome (NIH3T3 [4])	Potency (C33A)	Potency (CAOV3)	outcome (CASKI)	Potency (Es-2)	Potency (HeLa)	Potency (Hek293T)	Potency (JEG-3)	Potency (OV90)	Potency (PA-1)	max response (CRL-7250) [%]	Potency (HEK293)	max response (KB-3-1) [%]
CCC/C=C/C=C/C1CC(O)C(O)C(=O)C1CO (stereo not given)	inactive	-5.36	inactive	inactive	inactive	inactive	inactive	inactive	inactive	inactive	inactive	inactive	inactive	inactive	inactive	inactive	–	–	–
COc1ccc(CCc2nc3cc(-c4c(C)noc4C)ccc3n2C[C@H](C)N2CCOCC2)cc1Cl	–	–	inactive	–	inactive	inactive	inactive	inactive	inactive	inactive	inactive	inactive	inactive	inactive	inactive	inactive	-8.27	18.4 µM (active)	-12.6
C/C=C/C=C/C1=C2C(=O)C3(C)C4C(C(=O)CC(O)/C=C/C)=C(O1)C1(C)C2C2(C)OC1(O)C4(C)OC23O (stereo not given)	inactive	-2.55	inactive	–	inactive	inactive [at 17.4 µM]	inactive [at 17.4 µM]	inactive	inactive	inactive	inactive	inactive	inactive	inactive	inactive	inactive	–	–	3.96
O=C(O)CCc1cccc(O)c1O[C@@H]1O[C@H](CO)[C@@H](O)[C@H](O)[C@H]1O	–	-3.2	inactive	–	inactive	inactive	inactive	inactive	inactive	inactive	inactive	inactive	inactive	inactive	inactive	inactive	3.73	–	8.15
CC1(C(=O)O)CCCC2(C)C3CCC4CC3(CCC12)CC4C(=O)O (stereo not given)	inactive	1.27	inactive	–	inactive	inactive	inactive	inactive	inactive	inactive	inactive	inactive	inactive	inactive	inactive	inactive	–	–	6.21
